Test results published in PubChem BioAssay (EPA / NIEHS).
More than one record can exist for a structure, and the calls need not agree. Active and inactive are the calls of the source. How the source made its calls: active means hit-call score of the fitted dose curve at least 0.9, where 1 is the maximum; inactive means score below 0.9.

Tests used:
[1] = ATG_CRE_CIS: Attagene CIS-FACTORIAL HepG2 Assay for human cAMP Responsive Element (CRE) binding protein 3 (AID 2282926); conditions: HepG2 CRE cis-reporter, Attagene multiplexed mRNA; actives raise or lower the signal
Procedure, shortened: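 HepG2 cells transiently transfected with a multiplexed reporter library (CRE-driven unit among them) were dosed for 24 h. Reporter mRNA was quantified by RT-PCR, fluorescent labelling, HpaI digestion and capillary electrophoresis, with bidirectional fitting against DMSO baseline.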

[2] = target: CCAAT/enhancer-binding protein beta (Homo sapiens) (UniProt P17676); assay: ATG_C_EBP_CIS: Attagene CIS-FACTORIAL HepG2 Assay for human CCAAT/Enhancer Binding Protein (C/EBP) beta (AID 2282927); conditions: HepG2 Attagene cis-factorial transcription factor reporter; actives raise or lower the signal
Procedure, shortened: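 HepG2, transient MRTU transfection, 24 h treatment. RT-PCR plus CE fluorescence; DMSO negative control, bidirectional fit.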

[3] = ATG_CMV_CIS: Attagene CIS-FACTORIAL HepG2 Assay for human CMV (Internal Marker) (AID 2282928); conditions: HepG2 CMV promoter reporter, transcription factor profiling; actives raise or lower the signal;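 further: endpoint acts as a background internal control marker rather than a target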
Procedure, shortened: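 CMV internal-marker background readout in transiently transfected HepG2 cells bearing cis-regulated reporter units. Reporter mRNA is measured 24 h after dosing by RT-PCR and capillary electrophoresis, with bidirectional fitting against DMSO.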

Chain of CCAAT/enhancer-binding protein beta (Homo sapiens) (P17676 whole entry, looked up): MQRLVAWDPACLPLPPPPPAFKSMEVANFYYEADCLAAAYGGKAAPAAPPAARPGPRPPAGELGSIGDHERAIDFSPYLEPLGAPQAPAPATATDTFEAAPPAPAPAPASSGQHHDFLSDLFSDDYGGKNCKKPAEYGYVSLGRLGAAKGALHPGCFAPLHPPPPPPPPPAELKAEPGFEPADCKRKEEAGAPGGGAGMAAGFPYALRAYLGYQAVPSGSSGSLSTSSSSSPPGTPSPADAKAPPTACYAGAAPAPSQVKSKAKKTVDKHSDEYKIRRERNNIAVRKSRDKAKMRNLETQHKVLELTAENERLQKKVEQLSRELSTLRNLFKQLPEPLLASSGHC

SMILES | outcome [1] | AC50 [2] | outcome [3] | outcome [2] | AC50 [3] | AC50 [1]
CCCCCCCCCCCCCCCCCC[N+](C)(C)Cc1ccccc1 | inactive | 75.8 µM (active) | inactive |  |  | 
Cc1ccc(C)c(S(=O)(=O)O)c1 | inactive |  | inactive | inactive |  | 
c1ccc2c(c1)CCC2 | inactive |  | inactive | inactive |  | 
CC(C)(C)C1CCCCC1O (configuration not stated) | inactive |  | inactive | inactive |  | 
OCC1CCC(CO)CC1 (configuration not stated) | inactive |  | inactive | inactive |  | 
Clc1ccc2c(Cl)ccnc2c1 | inactive |  |  | inactive | 57.3 µM (active) | 
Brc1cc(Br)c(Oc2c(Br)cc(Br)c(Br)c2Br)cc1Br | inactive |  | inactive | inactive |  | 
O=C(F)C(F)(F)C(F)(F)C(F)(F)C(=O)F | inactive |  | inactive | inactive |  | 
CCCCCCCC(OC)OC | inactive |  | inactive | inactive |  | 
O=C1C=CC(=O)N1c1cccc(N2C(=O)C=CC2=O)c1 | inactive |  | inactive | inactive |  | 
Brc1ccc(Oc2ccc(Br)cc2Br)cc1 | inactive |  | inactive | inactive |  | 
O=C1c2ccccc2C(=O)c2c(O)c(O)cc(O)c21 | inactive |  |  | inactive | 27.3 µM (active) | 
FC(F)(F)C(F)(F)C(F)(F)C(F)(F)I | inactive |  | inactive | inactive |  | 
O=P(O)(O)CCC(F)(F)C(F)(F)C(F)(F)C(F)(F)C(F)(F)C(F)(F)F | inactive |  | inactive | inactive |  | 
Nc1ccn([C@@H]2O[C@H](CO)[C@@H](O)C2O)c(=O)n1 (some centres not stated) | inactive |  | inactive | inactive |  | 
FC(F)=C(F)C(F)(F)C(F)(F)C(F)(F)C(F)F | inactive |  | inactive | inactive |  | 
CCCCCCOC(=O)c1ccc(O)cc1 |  |  |  | inactive | 51 µM (active) | 44.2 µM (active)
O=C(O)CCC(F)(F)C(F)(F)C(F)(F)C(F)(F)C(F)(F)C(F)(F)F | inactive |  | inactive | inactive |  | 
CCCC=O | inactive |  | inactive | inactive |  | 
CCCCCCCCC(C)=O | inactive |  | inactive | inactive |  | 
CC[N+](CC)(CC)Cc1ccccc1 | inactive |  | inactive | inactive |  | 
NNc1nc(-c2ccc([N+](=O)[O-])cc2)cs1 | inactive |  | inactive | inactive |  | 
Clc1ccc(Nc2nnc(Cc3ccncc3)c3ccccc23)cc1 | inactive |  | inactive | inactive |  | 

SMILES | outcome [1] | AC50 [2] | outcome [3] | outcome [2] | AC50 [3] | AC50 [1]
C[C@]12CC[C@@H]3c4ccc(O)cc4CC[C@H]3[C@@H]1CC[C@@H]2OC(=O)CCC1CCCC1 | inactive | 137 µM (active) |  |  | 25.3 µM (active) | 
CCOC(OCC)C(=O)c1ccccc1 | inactive |  | inactive | inactive |  | 
CCC1CO1 (configuration not stated) | inactive |  | inactive | inactive |  | 
CC=O | inactive |  | inactive | inactive |  | 
C=Cc1ccc(O)c(OC)c1 | inactive |  | inactive | inactive |  | 
C=CC(C)(CCC=C(C)C)OC(C)=O (configuration not stated) | inactive |  | inactive | inactive |  | 
CC(C)(O)C(=O)c1ccccc1 | inactive |  | inactive | inactive |  | 
CCOC(C)=O | inactive |  | inactive | inactive |  | 
Nc1cc(Cl)c(-c2cc(Cl)c(N)cc2Cl)cc1Cl | inactive |  |  | inactive | 2.08 µM (active) | 
C[C@]12CC[C@@H]3c4ccc(O)cc4CC[C@H]3[C@@H]1C[C@@H](O)[C@@H]2O | inactive |  | inactive | inactive | 64.6 µM (active) | 
CC(=O)Nc1ccc(S(N)(=O)=O)cc1 | inactive |  | inactive | inactive |  | 
CC(C)[C@@H]1CC[C@@H](C)C[C@H]1O | inactive |  | inactive | inactive |  | 
Cc1ccc(C(=O)c2ccccc2)cc1 | inactive |  |  | inactive | 61.1 µM (active) | 
CCO[Si](C)(C)OCC | inactive |  | inactive | inactive |  | 
CCCCC(CC)C(=O)OCCOCCOCCOCCOC(=O)C(CC)CCCC (configuration not stated) | inactive |  | inactive | inactive |  | 
O=C1OC2(c3ccccc31)c1cc(I)c(O)c(I)c1Oc1c2cc(I)c(O)c1I | inactive |  | inactive | inactive | 40.5 µM (active) | 
O=c1cc(-c2ccccc2)oc2ccc3ccccc3c12 | inactive |  | inactive | inactive |  | 
C=CC(=C)CC/C=C(\C)CCC=C(C)C | inactive |  | inactive | inactive |  | 
O=P(O)(O)CCC(F)(F)C(F)(F)C(F)(F)C(F)(F)C(F)(F)C(F)(F)C(F)(F)C(F)(F)F | inactive |  | inactive | inactive |  | 
CCC(C)c1ccccc1O (configuration not stated) | inactive |  | inactive | inactive |  | 
Cc1ccccc1C(OCCN(C)C)c1ccccc1 (configuration not stated) | inactive |  | inactive | inactive |  | 
FC(F)(F)C1(F)C(F)(F)C(F)(F)C(F)(F)C(F)(C(F)(F)F)C1(F)F (configuration not stated) | inactive |  | inactive | inactive |  | 
